# A selection: hits, their analogues and other compounds. The true share with any hit is near 1.8%.
# RGS4 inh: inhibitors of human regulator of G protein signaling 4 | P49798 | Transcreener GDP fluorescence polarization, RGS4-accelerated GTP hydrolysis | Potency, µM (highest dose often 114 µM), for inactives: at the top dose activity change, negative = inhibition, most hits filed as inhibitors | 390,000 compounds, 0.039% hits | AID 504845; further: on the % scale 0 is the no-effect control and ±100 the full control effect; nearly all actives have a fitted effect of over 75% in size
# Target sequence (P49798 whole entry, looked up): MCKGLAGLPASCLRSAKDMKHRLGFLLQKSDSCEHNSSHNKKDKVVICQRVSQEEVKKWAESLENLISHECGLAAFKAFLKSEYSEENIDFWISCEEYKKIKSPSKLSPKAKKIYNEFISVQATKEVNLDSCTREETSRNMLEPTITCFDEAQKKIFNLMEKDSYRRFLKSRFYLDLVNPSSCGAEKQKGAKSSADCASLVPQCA
#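 MLSMR compounds (23 nl, pin-transferred) preincubated 10 min at room temperature with a 500nM (2x) first reagent, then RGS4 at 900nM (2x) plus Transcreener GDP mix added; fluorescence polarization (620/688 nm) read before and after 90 min at 30 °C.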
# GLP-1R inv ag: acts as inverse agonist at human GLP-1 receptor | 410,000 compounds, 1.6% hits | HEK293 GLP-1R CRE-luciferase, luminescence, 24 h; GLP-1R form is constitutively active | P43220 | Potency, µM (titrated, usually from 38.3 µM), without a hit: at the top dose activity change, negative = inhibition, actives largely listed as inhibitors; further: on the % scale 0 is the no-effect control and ±100 the full control effect; nearly all actives have a fitted effect of over 55% in size
# Target sequence (P43220 whole entry, looked up): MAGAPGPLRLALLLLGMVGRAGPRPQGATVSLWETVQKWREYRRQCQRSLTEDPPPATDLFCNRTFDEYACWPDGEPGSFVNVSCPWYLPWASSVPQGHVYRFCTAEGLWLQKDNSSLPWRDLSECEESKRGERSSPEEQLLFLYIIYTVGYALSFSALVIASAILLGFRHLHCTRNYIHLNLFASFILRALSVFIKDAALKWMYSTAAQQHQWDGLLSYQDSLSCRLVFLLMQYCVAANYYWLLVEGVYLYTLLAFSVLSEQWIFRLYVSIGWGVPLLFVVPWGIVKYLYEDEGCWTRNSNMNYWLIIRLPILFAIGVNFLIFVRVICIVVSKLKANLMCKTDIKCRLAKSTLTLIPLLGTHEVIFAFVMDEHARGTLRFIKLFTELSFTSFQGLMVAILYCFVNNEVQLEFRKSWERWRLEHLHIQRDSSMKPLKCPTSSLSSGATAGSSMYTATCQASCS
#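 Inverse agonism was detected as reduced cAMP-driven luciferase luminescence after 24 h compound treatment. The cells were HEK293 clones expressing constitutively active human GLP-1R with the reporter. Reporter-only and GPR119 cell lines served as counterscreen controls.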
# HEK293 tox: cytotoxicity in counter-screen for GLP-1R inverse agonists; Potency, µM (series often up to 38.3 µM), for inactives: at the top dose activity change, negative = inhibition, usual class: inhibitors; 410,000 compounds, 0.13% hits; HEK293 cAMP-luciferase reporter cells, luminescence, 24 h; AID 624418;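 further: loss of luciferase light is scored as toxicity; on the % scale 0 is the no-effect control and ±100 the full control effect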
#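 1536-well qHTS counterscreen of the MLSMR; 200 cells/uL, 12 h pre-incubation, 23 nL cpd, 24 h at 37 deg C 5% CO2, luciferase detection reagent, 12 min RT, luminescence. Inhibition = undesired.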
# GLP1R ag: agonists of human GLP-1 receptor. AID 624172. Potency, µM (doses to about 45.6 µM), without a hit: top-dose activation, usual class: activators. 380,000 compounds, 0.007% hits. HEK293 GLP-1R CRE-luciferase, luminescence, 4-6 h; cells express a hypersensitive GLP-1R form; further: % of control where 0% means no effect
# KAT2A inh: inhibitors of human GCN5L2 histone acetyltransferase; GCN5L2 HAT assay, ThioGlo1 CoA-SH fluorescence; 390,000 compounds, 0.21% hits; Potency, µM (top dose mostly 58.9 µM), without a hit: top-dose activity change, negative = inhibition, hits mostly inhibitors; further: on the % scale 0 is the no-effect control and ±100 the full control effect
#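 Titration-based screen in which CoA formation is detected via maleimide probe ThioGlo1 (50uM) turning fluorescent on thiol reaction; substrates H3(1-25) 75uM and acetyl-CoA 70uM, GCN5L2 20nM, 20 min incubation at room temperature.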
# PTHR1 agonist: agonists of human PTHR1 parathyroid hormone receptor. 410,000 compounds, 0.075% hits. Potency, µM (titrated, usually from 115 µM), for the others: at the highest dose activation, actives largely listed as activators. HEK293 GP2 PTHR1 cells, GloSensor cAMP luminescence, 1 h. AID 743266; further: nearly all actives have a fitted effect of over 55% in size
#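 HEK-293-derived GP2 cells expressing PTHR1 and a GloSensor cAMP reporter, 3,000/well, plated overnight, given luciferin plus IBMX (each 0.5 mM as added) for 1 h at 37 °C, then compound for 1 h at 37 °C. Luminescence was read after 15 min at room temperature.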
# Active calls of the source: *; i = inactive; u = inconclusive; x = no result shown; [ ] = remark or other dose. The call rests on the fitted dose curve; in most records, active means well fitted curve in the direction sought with a large enough effect; inconclusive means small, poorly fitted or top-dose-only effect, or another doubt; inactive means no such curve, though single readings can be large; an effect the other way counts as inactive or inconclusive. Potency means the concentration at half of the fitted maximal effect.
SMILES,RGS4 inh,GLP-1R inv ag,HEK293 tox,GLP1R ag,KAT2A inh,PTHR1 agonist
Cc1nc(-c2ccccn2)nc(SCC(=O)c2ccc(F)cc2)c1Cl,14%,u,u,6%,1%,-26%
O=C(CSc1ccc(F)cc1)Nc1ccc2c(c1)C(=O)NC2=O,-4%,6%,1%,6%,1%,i
O=C(NCc1ccccc1)c1cc(-c2cccs2)on1,-10%,22%,4%,-13%,2.5µM*,i
CC1=C(c2ccc(Cl)cc2)S(=O)(=O)NC1=NCCCN1CCN(c2cc(C)ccc2C)CC1,1%,u,2%,x,-6%,-24%
CCn1nnc(NC(=S)NC(=O)c2ccc(-c3cccc(Cl)c3)o2)n1,-34%,-22%,5µM*,-1%,-6%,i
c1ccc2c(c1)oc1c(-c3cccc4nccn34)cccc12,x,-31%,-18%,3%,x,i
CC(c1nc2ccccc2n1Cc1ccccc1)N1CCCCC1 (stereo not given),-4%,1.3µM*,u,11%,0%,-20%
CC(=O)NNC(=O)c1[nH]c2ccc(Br)cc2c1-c1ccccc1,-5%,10µM*,0%,-4%,-1%,i
OCC1(Cc2cccc(C(F)(F)F)c2)CCN(Cc2cc3ccccc3o2)CC1,-19%,u,u,3%,-2%,-32%
CCOC(=O)c1ccc(NC(=O)C2CCCN(c3ncnc4onc(C)c34)C2)cc1 (stereo not given),-8%,-15%,-7%,x,19%,-3%
C=C1C[C@@H]2[C@H]3CCC4=CC(=O)C=C[C@]4(C)[C@@]3(F)[C@@H](O)C[C@]2(C)[C@]1(O)C(=O)COC(C)=O,x,x,x,0%,x,x
Cc1cc(C)n(-c2ccc(Cl)c(C(=O)Nc3ccc(-c4nnc5n4CCCCC5)cc3)n2)n1,-1%[11.4 µM],9%,-10%,-16%,-6%,i
CCCSc1nsc(NC(=O)CC)n1,-3%,-15%,4%,4%,4%,-12%
C=CCNC(=O)c1c(CSc2ccc(F)cc2)noc1C(=O)NCCC,8%,-1%,8%,13%,-12%,0%
Cc1ccc(C)c(-c2[nH]ncc2CN2CCCC(CO)(Cc3ccccc3C)C2)c1 (stereo not given),8%,10µM*,u,8%,-15%,20%
CC(O)c1cccc2cc(C(O)CNC(C)(C)C)oc12 (stereo not given),x,x,x,x,-10%,x
CCc1ccc(NC(=O)CSc2nnc(-c3nonc3NC(C)=O)n2-c2ccccc2)cc1,-31%,u,0%,x,-13%,-10%
O=c1oc2ccc3ccccc3c2cc1-c1nnc(Nc2ccccc2)s1,-8%,8%,-8%,x,-11%,-10%
COc1ccc(CN(C)C(c2ccccc2)c2nnnn2-c2ccccc2C)c(OC)c1C (stereo not given),0%,10µM*,1%,2%,-9%,-1%
COc1ccccc1NC(=O)N(Cc1ccco1)Cc1cc2cccc(C)c2[nH]c1=O,-6%,11µM*,-14%,1%,-11%,-1%[57.5 µM]
CN(C)/C(=C\C(=O)c1ccccc1)C(=O)c1ccccc1,15%,14%,-14%,1%,x,-20%
CCCC1CC(C)(c2csc(Nc3ccc(OCC)cc3)n2)OC1=O (stereo not given),-11%,11µM*,-18%,11%,-10%,i
CCc1nc2ccc(C(=O)NCCCn3ccnc3)cn2c1N(C)Cc1cc2ccccc2s1,x,u,-16%,-3%,x,i
C/C(=N/NC(=O)c1ccc(C(C)(C)C)cc1)c1ccccn1,6%,2.5µM*,u,u,x,-21%
CCn1c2ccccc2c2cc(CN3CCN(Cc4cc(OC)c(O)c(OC)c4)CC3)ccc21,17%,11µM*,-1%,x,4%,-13%
SMILES,RGS4 inh,GLP-1R inv ag,HEK293 tox,GLP1R ag,KAT2A inh,PTHR1 agonist
CCCCCOC(=O)Nc1nc(=O)n(C2O[C@H](C)[C@@H](O)[C@@H]2O)cc1F (stereo not given in full),x,x,x,0%,-25%,x
Cc1ccc(C2C3=C(CCCC3=O)Nc3[nH]c(=S)[nH]c(=O)c32)cc1 (stereo not given),u,0%,-1%,-12%,22µM*,i
CCCCNC(=O)c1cccc2c(=O)c(C)c(-c3ccccc3)oc12,2%,-3%,2%,1%,-1%,-19%
O=C(N/N=C/c1ccccc1F)c1ccccc1OCc1ccccc1,-21%,7.9µM*,1%,21%,-5%,-18%
CC1CN(c2ccc([N+](=O)[O-])c(NCCOc3ccc(Cl)cc3)c2)CC(C)N1 (stereo not given),-3%,10µM*,-10%,-1%,-6%,i
Oc1ccc2ccccc2c1SSc1c(O)ccc2ccccc12,1.7µM*,x,x,x,u,x
CCCCC[C@@H](C)N1C[C@@H](COCc2ccccc2)Oc2cc(N3CC[C@H](O)C3)ccc2S1(=O)=O,x,u,-2%,2%,x,-41%
Cc1ccc2nc3c(cc2c1)CN(Cc1ccco1)C(=NCC1CCCO1)S3 (stereo not given),u,2.2µM*,-11%,-2%,-14%,-14%[57.5 µM]
CCCCSCCCNC(=O)C1CCN(Cc2nc(-c3ccc(CC)cc3)oc2C)CC1,-9%,9%,-1%,x,-5%,0%
Cc1ccc(OCC(O)Cn2c(=N)n(Cc3ccccc3)c3ccccc32)cc1 (stereo not given),3%,11µM*,u,-5%,-4%,-96%
Cc1cc(OCC(=O)NCCc2ccc(Cl)cc2)c2c(C)cc(=O)oc2c1,15%[11.4 µM],7%,6%,-4%,-5%,u
CN1CCN(c2ncnc3ccc(-c4ccccc4C(F)(F)F)cc23)CC1,x,x,x,x,-7%,x
Cc1ccc2c(c1)c1c(n2CC(O)CN2CCC(C)CC2)CCCC1 (stereo not given),-6%,5.6µM*,u,-3%,-9%,u
Cc1cccc(C(=O)Oc2ccc(/C=N/NC(=O)c3cc(O)cc(O)c3)cc2)c1,-11%,10µM*,-12%,-34%,-8%,-43%

# Bioassay records (PubChem)
